{"source": "PubChem BioAssay (EPA / NIEHS)", "note": "Inconclusive results are not listed. The source made the active and inactive calls. How the source made its calls: active means hit-call score of the fitted dose curve at least 0.9, where 1 is the maximum; inconclusive means response in the unintended direction; inactive means score below 0.9."}
{"biological_target": "Estrogen receptor (Homo sapiens) (UniProt P03372)", "sequence (P03372 whole entry, looked up, the tested form may be a part)": "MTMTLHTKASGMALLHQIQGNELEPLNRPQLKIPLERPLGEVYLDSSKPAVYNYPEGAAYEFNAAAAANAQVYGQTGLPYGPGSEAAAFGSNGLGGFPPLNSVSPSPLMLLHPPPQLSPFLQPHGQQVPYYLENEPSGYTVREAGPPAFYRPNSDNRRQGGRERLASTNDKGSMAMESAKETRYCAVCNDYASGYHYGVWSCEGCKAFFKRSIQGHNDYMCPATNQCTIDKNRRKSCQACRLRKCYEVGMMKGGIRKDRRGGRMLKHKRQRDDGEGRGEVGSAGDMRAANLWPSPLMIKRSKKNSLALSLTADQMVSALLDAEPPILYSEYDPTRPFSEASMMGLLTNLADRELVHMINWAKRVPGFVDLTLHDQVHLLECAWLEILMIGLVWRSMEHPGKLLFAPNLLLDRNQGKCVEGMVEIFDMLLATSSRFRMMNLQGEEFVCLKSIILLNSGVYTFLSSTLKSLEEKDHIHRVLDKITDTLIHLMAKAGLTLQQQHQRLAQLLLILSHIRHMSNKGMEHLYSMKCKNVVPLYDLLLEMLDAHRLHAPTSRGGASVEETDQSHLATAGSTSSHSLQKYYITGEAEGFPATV", "assay": "OT_ER_ERaERa_1440: Odyssey Thera (OT) 24-hour HEK293T Protein-Complementation Assay for Estrogen Receptor-alpha/-alpha Homodimer (AID 2283349);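 further: hits raise fluorescence above DMSO for agonists and antagonists alike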", "outline": "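Readout is the rise in mean fluorescence from reporter fragment complementation when ERα LBD (aa 310-547) units dimerize in HEK293T cells. Measured 24 h after dosing and analysed as increase over DMSO control.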"}
{"smiles": "CCCCCCCC/C=C\\CCCCCCCC(=O)N(C)CC(=O)O", "outcome": "inactive"}
{"smiles": "CC(C)(C)c1cc(CCC(=O)OCC(COC(=O)CCc2cc(C(C)(C)C)c(O)c(C(C)(C)C)c2)(COC(=O)CCc2cc(C(C)(C)C)c(O)c(C(C)(C)C)c2)COC(=O)CCc2cc(C(C)(C)C)c(O)c(C(C)(C)C)c2)cc(C(C)(C)C)c1O", "outcome": "inactive"}
{"smiles": "CC(=O)CCC(C)C", "AC50": "69.3 µM (active)"}
{"smiles": "CCOC(=O)C1CC(=O)C(=C(O)C2CC2)C(=O)C1", "note": "(stereo not drawn)", "outcome": "inactive"}
{"smiles": "N#Cc1ccccc1O", "outcome": "inactive"}
{"smiles": "CC(C)Nc1ccc(NC(C)C)c2c1C(=O)c1ccccc1C2=O", "outcome": "inactive"}
{"biological_target": "Estrogen receptor (Homo sapiens) (UniProt P03372)", "assay": "OT_ER_ERaERa_0480: Odyssey Thera (OT) 8-hour HEK293T Protein-Complementation Assay for Estrogen Receptor-alpha/-alpha Homodimer (AID 2283351);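 further: rise in fluorescence from reassembled reporter fragments on ERα LBD homodimer in nucleus or whole cell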", "outline": "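HEK293T, stable ERα LBD (aa 310-547) PCA homodimer; 8 h compound exposure; fluorescence intensity, laser scanning cytometer; positive fitting direction, DMSO baseline.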"}
{"smiles": "CC(=O)CCC(C)C", "outcome": "inactive"}
{"smiles": "CCOC(=O)C1CC(=O)C(=C(O)C2CC2)C(=O)C1", "note": "(stereo not drawn)", "outcome": "inactive"}
{"smiles": "N#Cc1ccccc1O", "outcome": "inactive"}
{"smiles": "CC(C)Nc1ccc(NC(C)C)c2c1C(=O)c1ccccc1C2=O", "outcome": "inactive"}
{"biological_target": "Estrogen receptor (Homo sapiens) + Estrogen receptor beta (Homo sapiens) (UniProt P03372+Q92731)", "sequence (P03372 whole entry, looked up, the tested form may be a part)": "as above", "sequence (Q92731 whole entry, looked up, the tested form may be a part)": "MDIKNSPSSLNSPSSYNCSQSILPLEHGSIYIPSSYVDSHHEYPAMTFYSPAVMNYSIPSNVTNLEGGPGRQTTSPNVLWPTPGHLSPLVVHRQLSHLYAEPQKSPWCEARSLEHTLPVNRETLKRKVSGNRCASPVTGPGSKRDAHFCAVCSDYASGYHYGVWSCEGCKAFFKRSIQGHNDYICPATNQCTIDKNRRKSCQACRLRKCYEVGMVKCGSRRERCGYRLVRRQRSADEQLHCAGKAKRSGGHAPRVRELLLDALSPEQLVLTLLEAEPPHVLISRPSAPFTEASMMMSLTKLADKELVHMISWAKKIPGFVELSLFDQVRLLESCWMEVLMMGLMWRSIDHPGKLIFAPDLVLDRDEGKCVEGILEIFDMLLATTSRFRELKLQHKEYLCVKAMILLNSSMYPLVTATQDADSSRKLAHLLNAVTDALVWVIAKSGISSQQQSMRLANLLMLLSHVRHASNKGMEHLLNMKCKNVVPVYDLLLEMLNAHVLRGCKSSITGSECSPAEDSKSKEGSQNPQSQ", "assay": "OT_ER_ERaERb_1440: Odyssey Thera (OT) 24-hour HEK293T Protein-Complementation Assay for Estrogen Receptor-alpha/-beta Homodimer (AID 2283356);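 further: heteromer of ER alpha and ER beta binding domains; hits raise reporter fluorescence and both agonists and antagonists give an increase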", "outline": "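HEK293T stably expressing a PCA of ER alpha LBD (aa 310-547) and ER beta LBD (aa 263-489). After 24 h compound exposure, mean fluorescence intensity in nucleus (agonists) or nucleus and cytoplasm (antagonists) measured by laser scanning cytometry versus vehicle.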"}
{"smiles": "CCCCCCCC/C=C\\CCCCCCCC(=O)N(C)CC(=O)O", "outcome": "inactive"}
{"smiles": "CC(C)(C)c1cc(CCC(=O)OCC(COC(=O)CCc2cc(C(C)(C)C)c(O)c(C(C)(C)C)c2)(COC(=O)CCc2cc(C(C)(C)C)c(O)c(C(C)(C)C)c2)COC(=O)CCc2cc(C(C)(C)C)c(O)c(C(C)(C)C)c2)cc(C(C)(C)C)c1O", "outcome": "inactive"}
{"smiles": "CCOC(=O)C1CC(=O)C(=C(O)C2CC2)C(=O)C1", "note": "(stereo not drawn)", "outcome": "inactive"}
{"smiles": "CC(C)Nc1ccc(NC(C)C)c2c1C(=O)c1ccccc1C2=O", "outcome": "inactive"}
{"biological_target": "Estrogen receptor beta (Homo sapiens) (UniProt Q92731)", "sequence (Q92731 whole entry, looked up, the tested form may be a part)": "as above", "assay": "OT_ER_ERbERb_0480: Odyssey Thera (OT) 8-hour HEK293T Protein-Complementation Assay for Estrogen Receptor-beta/-beta Homodimer (AID 2283357);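 further: active means signal gain over DMSO baseline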", "outline": "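Readout: increase in mean fluorescence intensity (nucleus for agonists; nucleus plus cytoplasm for antagonists) relative to DMSO, from a reporter-fragment complementation of human ER-beta LBD homodimer in HEK293T cells dosed 8 hours.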"}
{"smiles": "CCCCCCCC/C=C\\CCCCCCCC(=O)N(C)CC(=O)O", "outcome": "inactive"}
{"smiles": "CC(C)(C)c1cc(CCC(=O)OCC(COC(=O)CCc2cc(C(C)(C)C)c(O)c(C(C)(C)C)c2)(COC(=O)CCc2cc(C(C)(C)C)c(O)c(C(C)(C)C)c2)COC(=O)CCc2cc(C(C)(C)C)c(O)c(C(C)(C)C)c2)cc(C(C)(C)C)c1O", "outcome": "inactive"}
{"smiles": "CC(C)Nc1ccc(NC(C)C)c2c1C(=O)c1ccccc1C2=O", "outcome": "inactive"}
{"biological_target": "PGR (gene 5241) (UniProt P06401)", "sequence (P06401 whole entry, looked up)": "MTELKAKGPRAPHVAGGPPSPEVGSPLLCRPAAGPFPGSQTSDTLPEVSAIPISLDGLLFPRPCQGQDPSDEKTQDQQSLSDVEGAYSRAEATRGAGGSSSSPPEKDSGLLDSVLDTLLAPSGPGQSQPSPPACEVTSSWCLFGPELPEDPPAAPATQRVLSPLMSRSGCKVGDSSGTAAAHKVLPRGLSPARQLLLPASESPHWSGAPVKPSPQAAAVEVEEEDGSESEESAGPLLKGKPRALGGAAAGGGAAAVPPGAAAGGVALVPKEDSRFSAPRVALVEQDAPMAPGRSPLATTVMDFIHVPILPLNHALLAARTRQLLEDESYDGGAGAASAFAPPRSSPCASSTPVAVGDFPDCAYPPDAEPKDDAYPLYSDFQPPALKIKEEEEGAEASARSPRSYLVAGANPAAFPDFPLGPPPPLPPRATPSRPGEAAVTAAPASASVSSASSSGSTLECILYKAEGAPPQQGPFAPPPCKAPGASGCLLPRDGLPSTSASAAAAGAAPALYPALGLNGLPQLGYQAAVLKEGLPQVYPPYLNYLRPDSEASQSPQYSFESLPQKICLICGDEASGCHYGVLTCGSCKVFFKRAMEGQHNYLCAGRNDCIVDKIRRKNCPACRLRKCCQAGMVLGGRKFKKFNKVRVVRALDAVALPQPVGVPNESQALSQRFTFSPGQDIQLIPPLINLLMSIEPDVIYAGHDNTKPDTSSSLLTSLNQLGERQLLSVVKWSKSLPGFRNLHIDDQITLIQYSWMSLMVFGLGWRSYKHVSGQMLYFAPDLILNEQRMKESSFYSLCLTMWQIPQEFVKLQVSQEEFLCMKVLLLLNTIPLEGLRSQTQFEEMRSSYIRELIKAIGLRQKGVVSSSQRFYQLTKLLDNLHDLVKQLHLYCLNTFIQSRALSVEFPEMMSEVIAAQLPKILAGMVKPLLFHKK", "assay": "NVS_NR_hPR: NovaScreen (NVS) Nuclear Receptor Binding Assay for human Progestron Receptor (PR) (AID 2283360);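 further: active means loss of bound radioligand signal versus DMSO baseline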", "outline": "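T47D lysate; tritiated or iodinated radioligand; scintillation count at 18 h. DMSO = negative control/baseline. Primary: 25 uM, duplicate. Secondary: concentration series for actives.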"}
{"smiles": "Cc1cnccn1", "outcome": "inactive"}
{"smiles": "CCN(CC)c1ccc(C=O)cc1", "AC50": "41.5 µM (active)"}
{"smiles": "CCN(CC)c1ccc(N=Nc2ccccc2)cc1", "outcome": "inactive"}
{"smiles": "c1ccc(C[P+](c2ccccc2)(c2ccccc2)c2ccccc2)cc1", "outcome": "inactive"}
{"smiles": "C[C@]12CC[C@H]3C(=CCc4cc(O)ccc43)[C@@H]1CCC2=O", "AC50": "46.7 µM (active)"}
{"smiles": "Oc1ccc(C2(c3ccc(O)c(C4CCCCC4)c3)CCCCC2)cc1C1CCCCC1", "outcome": "inactive"}
{"smiles": "O=C=Nc1cccc2c(N=C=O)cccc12", "outcome": "inactive"}
{"smiles": "CSc1ccc(O)cc1C", "outcome": "inactive"}
{"smiles": "CCN(CC)c1ccc(C=O)c(O)c1", "AC50": "41.7 µM (active)"}
{"biological_target": "rat Androgen Receptor (AR), Ar (gene 24208) (UniProt P15207)", "sequence (P15207 whole entry, looked up)": "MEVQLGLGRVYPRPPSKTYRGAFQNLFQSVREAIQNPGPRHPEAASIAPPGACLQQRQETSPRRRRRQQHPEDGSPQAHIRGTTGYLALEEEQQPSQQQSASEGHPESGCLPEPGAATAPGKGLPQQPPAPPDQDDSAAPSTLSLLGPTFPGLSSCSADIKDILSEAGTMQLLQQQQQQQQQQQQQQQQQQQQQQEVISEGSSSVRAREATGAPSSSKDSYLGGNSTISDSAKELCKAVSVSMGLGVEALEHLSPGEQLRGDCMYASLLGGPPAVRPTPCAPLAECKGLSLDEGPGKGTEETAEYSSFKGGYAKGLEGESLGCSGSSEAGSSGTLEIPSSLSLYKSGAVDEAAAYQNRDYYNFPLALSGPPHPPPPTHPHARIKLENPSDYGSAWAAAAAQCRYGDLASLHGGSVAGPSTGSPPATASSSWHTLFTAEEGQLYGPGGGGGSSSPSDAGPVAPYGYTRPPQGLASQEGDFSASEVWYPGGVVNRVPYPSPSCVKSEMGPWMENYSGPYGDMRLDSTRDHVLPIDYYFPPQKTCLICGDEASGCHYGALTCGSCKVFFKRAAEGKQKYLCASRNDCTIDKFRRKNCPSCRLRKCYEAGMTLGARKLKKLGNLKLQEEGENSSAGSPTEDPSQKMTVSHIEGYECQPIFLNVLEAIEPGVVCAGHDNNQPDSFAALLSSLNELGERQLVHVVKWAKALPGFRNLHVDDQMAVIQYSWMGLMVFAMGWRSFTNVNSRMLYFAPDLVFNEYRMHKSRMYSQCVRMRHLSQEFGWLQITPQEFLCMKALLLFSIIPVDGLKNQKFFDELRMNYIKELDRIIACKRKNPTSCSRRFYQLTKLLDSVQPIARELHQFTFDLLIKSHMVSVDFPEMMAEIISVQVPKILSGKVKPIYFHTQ", "assay": "NVS_NR_rAR: NovaScreen (NVS) Nuclear Receptor Binding Assay for rat Androgen Receptor (AR) (AID 2283366)", "outline": "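Cell-free radioligand binding on extracts of prostate from testosterone-pretreated rats, read by filter-based scintillation counting 18 h after dosing. Loss of bound signal fitted positively versus DMSO; primary screen in duplicate at 25 uM, actives followed up in concentration series.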"}
{"smiles": "C#CC(O)CCC", "note": "(stereo not drawn)", "outcome": "inactive"}
{"smiles": "O=C1c2ccccc2C(=O)c2c(Cl)cccc21", "outcome": "inactive"}
{"smiles": "CCN(CC)c1ccc(C=O)c(O)c1", "AC50": "25 µM (active)"}
{"tested_on": "guinea pig Dopamine Transporter (DAT), gene 100714898", "assay": "NVS_TR_gDAT: NovaScreen (NVS) Transporter Assay for guinea pig Dopamine Transporter (DAT) (AID 2283369);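 further: active compounds lower bound radioligand signal relative to DMSO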", "outline": "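Guinea pig striatal membranes, cell-free radioligand binding with filter-based scintillation counting, read 2 h after dosing. Loss of signal versus DMSO baseline; single-concentration primary (25 uM) then concentration-response up to 50 uM.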"}
{"smiles": "CCN(CC)c1ccc(N=Nc2ccccc2)cc1", "outcome": "inactive"}
{"smiles": "c1ccc(C[P+](c2ccccc2)(c2ccccc2)c2ccccc2)cc1", "AC50": "15.1 µM (active)"}
{"smiles": "C[C@]12CC[C@H]3C(=CCc4cc(O)ccc43)[C@@H]1CCC2=O", "AC50": "1.16 µM (active)"}
{"smiles": "Cc1ccc(S(=O)(=O)C(I)I)cc1", "AC50": "15.6 µM (active)"}
{"smiles": "CCN(CC)c1ccc2c(c1)Oc1cc(N(CC)CC)ccc1C21OC(=O)c2ccccc21", "outcome": "inactive"}
{"smiles": "CSc1ccc(O)cc1C", "AC50": "19.4 µM (active)"}
{"smiles": "CCN(CC)c1ccc(C=O)c(O)c1", "AC50": "15 µM (active)"}
{"biological_target": "human Dopamine Transporter (DAT), SLC6A3 (gene 6531) (UniProt Q01959)", "sequence (Q01959 whole entry, looked up)": "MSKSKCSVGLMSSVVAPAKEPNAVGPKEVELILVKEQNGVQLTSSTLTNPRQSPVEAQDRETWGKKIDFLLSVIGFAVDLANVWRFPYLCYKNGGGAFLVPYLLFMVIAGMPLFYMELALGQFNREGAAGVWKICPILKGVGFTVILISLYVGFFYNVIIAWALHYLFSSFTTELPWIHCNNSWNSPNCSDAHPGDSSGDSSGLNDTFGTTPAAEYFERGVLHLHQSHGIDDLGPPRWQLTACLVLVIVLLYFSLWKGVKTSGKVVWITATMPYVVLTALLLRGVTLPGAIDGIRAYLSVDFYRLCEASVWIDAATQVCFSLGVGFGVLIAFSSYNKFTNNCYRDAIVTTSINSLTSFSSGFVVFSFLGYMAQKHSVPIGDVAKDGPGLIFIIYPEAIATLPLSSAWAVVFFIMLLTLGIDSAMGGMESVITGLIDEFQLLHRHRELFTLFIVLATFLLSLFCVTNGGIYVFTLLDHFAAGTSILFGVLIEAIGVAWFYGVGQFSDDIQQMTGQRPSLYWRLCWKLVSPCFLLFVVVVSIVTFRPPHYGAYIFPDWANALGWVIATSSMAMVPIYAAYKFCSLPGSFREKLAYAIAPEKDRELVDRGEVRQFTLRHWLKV", "assay": "NVS_TR_hDAT: NovaScreen (NVS) Transporter Assay for human Dopamine Transporter (DAT) (AID 2283374);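 further: activity means loss of bound radioligand signal relative to DMSO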", "protocol": "NVS_TR_hDAT is a biochemical, single-readout assay that uses extracted gene-proteins in a cell-free assay. Measurements were taken 1 hour after chemical dosing in a 96-well plate.NVS_TR_hDAT is one of one assay component(s) measured or calculated from the NVS_TR_hDAT assay. It is designed to make measurements of radioligand binding, a form of binding reporter, as detected with scintillation counting signals by Filter-based radiodetection technology.Data from the assay component NVS_TR_hDAT was analyzed into 1 assay endpoint. This assay endpoint, NVS_TR_hDAT, was analyzed in the positive analysis fitting direction relative to DMSO as the negative control and baseline of activity. Using a type of binding reporter, loss-of-signal activity can be used to understand changes in the binding as they relate to the gene SLC6A3. Furthermore, this assay endpoint can be referred to as a primary readout, because the performed assay has only produced 1 assay endpoint. To generalize the intended target to other relatable targets, this assay endpoint is annotated to the transporter intended target family, where the subfamily is neurotransmitter transporter.\nBinding assays used specific radioligands (tritiated, iodinated) with non-radioactive competitive displacement ligands in agonist or antagonist protocols (as indicated) and various reference compounds and inhibitors to titrate specific binding to receptors and transporters. Most enzyme assays (CYPs, kinases, phosphatases, proteases, HDACs) used recombinant protein and specific substrates (fluorescence mostly, some colorimetric and radioactive) and inhibitors, followed by a biochemical separation of substrate and product. All assays for the biochemical HTS were initially run in duplicate at a single concentration (10 uM for CYP450 assays and 25 uM for all others). […] Each assay was run with positive and negative controls, and concurrent controls on every plate. The follow-up (secondary) screen tested active chemical-pairs in concentration series, as well as a few additional assays not tested in the primary screen, some selected negative inactives, and several cases re-run in the concentration series for confirmatory purposes."}
{"smiles": "CCN(CC)c1ccc(N=Nc2ccccc2)cc1", "outcome": "inactive"}
{"smiles": "CC(=O)CCC(C)C", "outcome": "inactive"}
{"smiles": "c1ccc(C[P+](c2ccccc2)(c2ccccc2)c2ccccc2)cc1", "AC50": "16.7 µM (active)"}
{"smiles": "C[C@]12CC[C@H]3C(=CCc4cc(O)ccc43)[C@@H]1CCC2=O", "AC50": "4.59 µM (active)"}
{"smiles": "O=C(c1ccccc1)c1ccc(Cl)cc1", "AC50": "20.2 µM (active)"}
{"smiles": "CCn1c2ccccc2c2ccccc21", "outcome": "inactive"}
{"smiles": "Cc1cc(O)c(C(C)(C)C)cc1C(C)(C)C", "AC50": "23.7 µM (active)"}
{"smiles": "CSc1ccc(O)cc1C", "AC50": "33.9 µM (active)"}
{"biological_target": "rat Serotonin Transporter (SERT), Slc6a4 (gene 25553) (UniProt P31652)", "sequence (P31652 whole entry, looked up)": "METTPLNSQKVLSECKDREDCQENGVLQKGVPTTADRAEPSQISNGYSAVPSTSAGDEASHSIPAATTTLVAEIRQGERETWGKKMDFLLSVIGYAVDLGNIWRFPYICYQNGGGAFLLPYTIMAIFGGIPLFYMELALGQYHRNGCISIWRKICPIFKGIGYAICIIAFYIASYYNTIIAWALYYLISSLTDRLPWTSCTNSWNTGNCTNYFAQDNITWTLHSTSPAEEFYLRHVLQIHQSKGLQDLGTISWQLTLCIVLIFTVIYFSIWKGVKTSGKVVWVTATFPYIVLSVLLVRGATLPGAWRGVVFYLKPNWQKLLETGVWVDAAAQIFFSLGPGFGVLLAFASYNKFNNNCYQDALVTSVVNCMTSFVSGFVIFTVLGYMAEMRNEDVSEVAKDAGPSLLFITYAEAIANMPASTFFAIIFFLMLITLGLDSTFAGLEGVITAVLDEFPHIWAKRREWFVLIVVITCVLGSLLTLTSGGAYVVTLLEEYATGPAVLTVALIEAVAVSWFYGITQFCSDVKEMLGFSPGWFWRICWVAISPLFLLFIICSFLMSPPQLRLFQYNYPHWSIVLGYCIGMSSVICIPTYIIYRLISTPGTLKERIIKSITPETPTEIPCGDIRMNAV", "assay": "NVS_TR_rSERT: NovaScreen (NVS) Transporter Assay for rat Serotonin Transporter (SERT) (AID 2283375)", "outline": "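Rat forebrain membranes; radioligand displacement at SERT read by filter-based scintillation counting, 1 h after dosing. Screened in duplicate at 25 uM, actives then run in concentration series; loss of signal versus DMSO baseline.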"}
{"smiles": "CCN(CC)c1ccc(C=O)cc1", "AC50": "15.8 µM (active)"}
{"smiles": "CCN(CC)c1ccc(N=Nc2ccccc2)cc1", "AC50": "3.36 µM (active)"}
{"smiles": "c1ccc(C[P+](c2ccccc2)(c2ccccc2)c2ccccc2)cc1", "AC50": "3.33 µM (active)"}
{"smiles": "C[C@]12CC[C@H]3C(=CCc4cc(O)ccc43)[C@@H]1CCC2=O", "AC50": "15.6 µM (active)"}
{"smiles": "CCN(CC)c1ccc2c(c1)Oc1cc(N(CC)CC)ccc1C21OC(=O)c2ccccc21", "AC50": "8.16 µM (active)"}
{"smiles": "CSc1ccc(O)cc1C", "outcome": "inactive"}
{"biological_target": "human Norepinephrine Transporter (NET), SLC6A2 (gene 6530) (UniProt P23975)", "sequence (P23975 whole entry, looked up)": "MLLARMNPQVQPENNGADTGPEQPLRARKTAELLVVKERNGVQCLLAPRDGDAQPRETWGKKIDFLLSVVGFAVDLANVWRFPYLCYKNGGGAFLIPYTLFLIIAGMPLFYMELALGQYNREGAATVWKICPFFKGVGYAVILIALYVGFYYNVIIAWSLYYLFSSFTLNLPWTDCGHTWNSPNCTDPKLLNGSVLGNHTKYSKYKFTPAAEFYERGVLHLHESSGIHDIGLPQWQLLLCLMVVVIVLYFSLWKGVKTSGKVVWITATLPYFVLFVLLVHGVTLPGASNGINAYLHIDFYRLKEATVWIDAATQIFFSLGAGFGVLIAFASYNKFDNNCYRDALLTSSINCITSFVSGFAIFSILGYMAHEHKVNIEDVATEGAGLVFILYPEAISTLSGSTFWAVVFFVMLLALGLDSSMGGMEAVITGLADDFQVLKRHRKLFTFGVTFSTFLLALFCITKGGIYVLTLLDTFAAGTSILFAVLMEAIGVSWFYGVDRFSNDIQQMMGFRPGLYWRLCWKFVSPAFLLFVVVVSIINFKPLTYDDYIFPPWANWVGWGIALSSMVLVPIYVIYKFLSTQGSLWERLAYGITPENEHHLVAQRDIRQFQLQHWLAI", "assay": "NVS_TR_hNET: NovaScreen (NVS) Transporter Assay for human Norepinephrine Transporter (NET) (AID 2283377);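 further: cell-free membrane protein extracted from CHO cells expressing human NET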", "outline": "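Radioligand binding to human NET in cell-free CHO-derived protein preparations, read by filter-based scintillation counting 1 hour after dosing. Loss of signal versus DMSO baseline indicated displacement; primary screening in duplicate at 25 uM, actives then titrated.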"}
{"smiles": "Cc1cc(O)c(C(C)(C)C)cc1C(C)(C)C", "AC50": "16.5 µM (active)"}
{"smiles": "CSc1ccc(O)cc1C", "AC50": "36.4 µM (active)"}
{"smiles": "CCN(CC)c1ccc(C=O)c(O)c1", "AC50": "25 µM (active)"}
